The record followed here is PubChem BioAssay.

For orientation: viability means the share of living cells, or the viability signal relative to a control. Usually inhibition stands for the change of the read-out against control, counted positive when it falls.

The nature of test [1]: P. berghei load reduction in hepatocytes – cell-based, HepG2, luciferase luminescence, HepG2 viability, primary screen (AID 624349; in the data active means parasite load remaining mostly below about 12%, no sharp cut-off; inactive means mostly above about 10%;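 further: 100% = mean of DMSO negative control wells on the same plate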). To be noted: P. berghei liver stage in HepG2, luciferase luminescence, concentration not given here; parasite load remaining: stronger effect = lower value; viability: measured here: HepG2 viability without parasites.
A short description of test [2]: signal quenchers or enhancers, Cy5 substrate/SSB – biochemical, NIH Clinical Collection, E. coli SSB, artefact control for HCV NS3 helicase inhibitor project (AID 743268; call rule not given here). To be noted: Cy5-oligo bound E. coli SSB, fluorescence interference.
Test [3] concerns Hepatitis C virus NS3 helicase. Nature of the test: blockers of NS3h binding to DNA – biochemical, fluorescence polarization, NIH Clinical Collection, primary screen (AID 743270; call rule not given here). To be noted: NS3 helicase binding to Cy5-dT15 DNA, stronger effect = higher value, concentration not given here.
Test [4] has as its target Single-stranded DNA-binding protein (Escherichia coli (strain K12)) (UniProt P0AGE0). Nature of the test: SSB-ssDNA binding inhibitors – biochemical, fluorescence polarization, NIH Clinical Collection, counter-screen for HCV NS3 helicase inhibitor project (AID 743271; in the data active means inhibition above about 28%). The following applies: E. coli SSB-DNA binding, stronger effect = higher value, concentration not given here. In general terms: Polarisation of emitted light reports the rotation of a fluorescent probe.

Test [5] in a line: compounds distorting NS3 helicase fluorescence signal – biochemical, NIH Clinical Collection, artefact control for HCV NS3 helicase inhibitor project (AID 743272; call rule not given here;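 further: HCV NS3 helicase with a Cy5 labelled single stranded DNA probe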). To be noted: fluorescence interference counterscreen, HCV NS3 helicase assay; stronger effect = lower value.
In test [6] the target is 6-phosphogluconate dehydrogenase, decarboxylating (Homo sapiens) (UniProt P52209). As to the kind of experiment: inhibition of human phosphogluconate dehydrogenase – biochemical, recombinant enzyme, NADPH absorbance, primary screen (AID 1159550;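 active means at least 20% inhibition of 6-phosphogluconate dehydrogenase activity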). To be noted: recombinant 6PGD, NADPH absorbance 341 nm; at 10 µM; stronger effect = higher value.
A short description of test [7]: modulation of C. elegans fzo-1 (AID 1259413; call rule not given here;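 further: fzo-1 mutant C. elegans worms in liquid wells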). To be noted: C. elegans fzo-1 modulator screen, mean read-out; stronger effect = higher value.
Test [8] can be described thus: viability loss with induced miR-34 in A549 – imaging, A549 dox-inducible miR-34, nuclei and caspase counts, primary screen (AID 1347080;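 active means compounds whose cell count with miR-34 switched on is under 0.7 times the count with it off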). To be noted: A549 miR-34 inducible, Hoechst nuclei count, 48 h.
A short description of test [9]: galactose survival enhancers in mitochondrial complex I cybrids – cell-based, galactose medium, ATP luminescence, primary screen (AID 1645843;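 active means z-score of at least 1.8 in each of two replicates, scored against plate mean and spread of sample wells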;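 further: positive z means more ATP and so rescue of galactose-driven cybrid death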). To be noted: complex I mutant cybrid cells, 72 h, stronger effect = higher value.
The subject of test [10] is F380Y. As to the kind of experiment: BK channel mutant inhibitors and activators – cell-based, U2OS BacMam, thallium flux, beta subunits, selectivity assay, profiling panel (AID 1259406).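 Further: initial slope of Thallos dye fluorescence rise after thallium is added; log ratio against the mean of 0.3% DMSO vehicle wells on the same plate.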 To be noted: U2OS BacMam BK variants, at 30 µM.
Test [11] concerns F380Y/beta2Delta. Described as above. To be noted: U2OS BacMam BK variants, at 30 µM.
The target of test [12] is Calcium-activated potassium channel subunit alpha-1 (Homo sapiens) + Leucine-rich repeat-containing protein 26 (Homo sapiens) (UniProt Q12791+Q2I0M4). The test is described as above. The following applies: U2OS BacMam BK variants, F380Y/Slo1WT/gamma1, at 30 µM.
The test system of test [13] is R275C. The description is as above. To be noted: U2OS BacMam BK variants, at 30 µM.
Test [14] concerns R275C/beta1. The description is as above. The following applies: U2OS BacMam BK variants, at 30 µM.
The test system of test [15] is R275C/beta2Delta. Described as above. To be noted: U2OS BacMam BK variants, at 30 µM.
The nature of test [16]: EMT-state selective cytotoxicity in co-culture – imaging, PC-3E GFP, TEM4-18 mCherry, primary screen (AID 1345086;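 active means compounds killing one labelled cell type while sparing the other, by normalised counts and ratio limits, not self-fluorescent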;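 on all read-outs here: cells exposed to compound for 72 h before imaging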;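 on red/green cell ratio (normalised): normalised mesenchymal count divided by normalised epithelial count so high means epithelial killing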). The following applies: PC-3E GFP / TEM4-18 mCherry co-culture, imaging cell counts, at 1 µM; for red/green cell ratio (normalised): actives lie on both sides, counts scaled to control wells, 1 = unselective.
A short description of test [17]: MELAS cybrid and Rieske KO viability enhancers – cell-based, MELAS cybrids, Rieske KO mouse fibroblasts, CellTiter-Glo, primary screen (AID 1508586;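 active means mean z-score across replicates of 1.96 or higher in either the MELAS or the Rieske mutant cell line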;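 further: z relative to plate mean and SD of compound and empty wells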). The following applies: low glucose. A general note: ATP-based viability assays read luminescence as a measure of living cells.
Test [18] addresses NAD(+) hydrolase SARM1 (Homo sapiens) (UniProt Q6SZW1). Nature of the test: blocking NAD cleavage by SARM1 SAM-TIR – cell lysate, NAD-Glo luminescence (AID 1508614;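 active means compound whose remaining NAD level is above about 45 nM, limit read from the data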). To be noted: SAM-TIR HEK293T lysate NADase, at 1 µM, stronger effect = higher value.
The target of test [19] is Mitogen-activated protein kinase 7 (Homo sapiens) (UniProt Q13164). Nature of the test: Gal4-ERK5 driven luciferase induction – cell-based, HTS, primary screen (AID 1508626;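 active means luciferase signal above three times the same-plate solvent-only control wells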;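 further: luciferase driven by Gal4-ERK5 fusion binding five Gal4 sites before minimal TATA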). To be noted: HeLa Gal4-ERK5 transactivation, 18 h, at 5 µM, stronger effect = higher value.
Where [20] appears, read: stronger effect = lower value, cell number ratio, induced over uninduced.
The mark [21] stands for this setting: measured here: relative caspase fold change +Dox/-Dox.
[22] abbreviates: measured here: total cells with miR-34 induction, stronger effect = lower value.
Setting [23] is: measured here: total cells without miR-34 induction.
Where [24] appears, read: measured here: epithelial PC-3E GFP cell survival.
[25] abbreviates: measured here: mesenchymal TEM4-18 mCherry cell survival.
The mark [26] stands for this setting: MELAS cybrid survival, CellTiter-Glo 48 h, stronger effect = higher value.
The mark [27] stands for this setting: Rieske KO mouse fibroblast survival, CellTiter-Glo 72 h.

Values joined by “and” are separate entries in the source; they are usually repeats but may differ in a detail not shown here. Equal values may be shown once. Active and inactive are the calls of the source.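 How the source made its calls, unless noted: active means thallium flux through the channel raised or lowered by more than 3 SD from vehicle-only wells, actives on both sides; inactive means the rest.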

6-phosphogluconate dehydrogenase, decarboxylating (Homo sapiens), sequence (P52209 whole entry, looked up): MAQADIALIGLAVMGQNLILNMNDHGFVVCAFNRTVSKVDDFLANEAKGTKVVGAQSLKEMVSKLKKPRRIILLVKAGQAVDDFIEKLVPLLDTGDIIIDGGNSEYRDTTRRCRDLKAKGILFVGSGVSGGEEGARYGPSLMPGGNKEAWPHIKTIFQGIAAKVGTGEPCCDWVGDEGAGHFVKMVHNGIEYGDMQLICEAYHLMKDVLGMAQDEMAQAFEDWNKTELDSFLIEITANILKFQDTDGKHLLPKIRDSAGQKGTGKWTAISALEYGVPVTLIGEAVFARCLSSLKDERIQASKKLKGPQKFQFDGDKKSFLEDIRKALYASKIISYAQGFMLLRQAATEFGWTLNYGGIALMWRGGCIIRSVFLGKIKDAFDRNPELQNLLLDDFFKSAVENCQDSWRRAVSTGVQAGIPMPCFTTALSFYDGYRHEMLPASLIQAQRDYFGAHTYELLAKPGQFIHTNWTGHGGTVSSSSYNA
Calcium-activated potassium channel subunit alpha-1 (Homo sapiens) + Leucine-rich repeat-containing protein 26 (Homo sapiens), sequence (Q2I0M4 whole entry, looked up, one chain of several): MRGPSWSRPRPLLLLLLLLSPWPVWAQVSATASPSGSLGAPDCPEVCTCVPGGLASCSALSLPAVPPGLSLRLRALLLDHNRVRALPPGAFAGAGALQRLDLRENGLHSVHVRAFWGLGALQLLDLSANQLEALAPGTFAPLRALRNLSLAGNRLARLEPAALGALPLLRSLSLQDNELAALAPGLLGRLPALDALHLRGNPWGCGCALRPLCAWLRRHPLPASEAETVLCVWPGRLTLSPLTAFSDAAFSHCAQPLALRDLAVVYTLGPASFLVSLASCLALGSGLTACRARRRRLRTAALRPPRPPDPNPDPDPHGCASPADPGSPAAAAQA
NAD(+) hydrolase SARM1 (Homo sapiens), sequence (Q6SZW1 whole entry, looked up, the tested form may be a part): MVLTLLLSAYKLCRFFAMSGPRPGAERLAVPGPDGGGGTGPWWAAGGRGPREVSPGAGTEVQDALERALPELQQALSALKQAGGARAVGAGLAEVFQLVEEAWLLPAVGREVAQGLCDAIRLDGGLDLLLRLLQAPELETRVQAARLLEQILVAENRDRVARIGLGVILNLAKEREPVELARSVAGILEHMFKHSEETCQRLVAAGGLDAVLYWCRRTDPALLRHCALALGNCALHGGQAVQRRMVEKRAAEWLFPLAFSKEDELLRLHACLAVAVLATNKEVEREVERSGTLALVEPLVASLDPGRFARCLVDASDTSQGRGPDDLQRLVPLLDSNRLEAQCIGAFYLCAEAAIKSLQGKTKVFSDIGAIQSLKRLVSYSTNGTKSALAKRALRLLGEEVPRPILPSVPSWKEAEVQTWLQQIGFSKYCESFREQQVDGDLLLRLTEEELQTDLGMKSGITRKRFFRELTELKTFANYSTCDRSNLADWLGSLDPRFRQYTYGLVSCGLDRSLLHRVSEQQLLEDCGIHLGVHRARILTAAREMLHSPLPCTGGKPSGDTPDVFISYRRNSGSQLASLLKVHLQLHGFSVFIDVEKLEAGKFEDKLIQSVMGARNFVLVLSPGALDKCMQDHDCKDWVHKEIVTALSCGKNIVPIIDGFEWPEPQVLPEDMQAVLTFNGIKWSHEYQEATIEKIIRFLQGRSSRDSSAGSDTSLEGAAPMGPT
Mitogen-activated protein kinase 7 (Homo sapiens), sequence (Q13164 whole entry, looked up, the tested form may be a part): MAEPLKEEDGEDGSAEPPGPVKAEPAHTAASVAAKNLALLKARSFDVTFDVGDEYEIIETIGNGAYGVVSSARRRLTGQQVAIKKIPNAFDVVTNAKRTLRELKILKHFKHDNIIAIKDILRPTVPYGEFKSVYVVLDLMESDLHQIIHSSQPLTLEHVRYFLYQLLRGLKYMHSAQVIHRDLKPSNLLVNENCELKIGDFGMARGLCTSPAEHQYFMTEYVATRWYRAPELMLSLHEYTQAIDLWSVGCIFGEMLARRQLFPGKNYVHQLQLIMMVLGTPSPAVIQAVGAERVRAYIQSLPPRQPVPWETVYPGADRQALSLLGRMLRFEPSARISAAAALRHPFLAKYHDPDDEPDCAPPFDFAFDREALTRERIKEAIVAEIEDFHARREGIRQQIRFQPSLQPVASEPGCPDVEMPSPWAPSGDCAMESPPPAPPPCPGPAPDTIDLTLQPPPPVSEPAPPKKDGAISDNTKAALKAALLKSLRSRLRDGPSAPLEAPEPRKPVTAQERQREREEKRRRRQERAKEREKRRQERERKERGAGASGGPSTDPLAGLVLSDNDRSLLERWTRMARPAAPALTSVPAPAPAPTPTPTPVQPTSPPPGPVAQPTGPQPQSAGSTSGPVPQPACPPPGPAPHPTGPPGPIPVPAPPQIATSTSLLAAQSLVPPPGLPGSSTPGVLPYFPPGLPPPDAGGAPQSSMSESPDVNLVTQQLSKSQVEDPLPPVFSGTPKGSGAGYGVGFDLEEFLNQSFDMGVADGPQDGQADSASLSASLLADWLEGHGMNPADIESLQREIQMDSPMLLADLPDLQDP

On to `CC1(C)SC2C(NC(=O)COc3ccccc3)C(=O)N2C1C(=O)O` (stereo not drawn), for which the parasite load remaining in [1] is 83.2% (inactive). In [1], this compound registered a viability of 94.2%. The fluorescence ratio in test [2] is 0.71 (active); in [5], 1.01 (inactive). Besides, the inhibition is -3.18% (inactive) in test [3], -5.05% (inactive) in test [4] and 3.81% (inactive) in [6]. Moreover, the mean signal in test [7] is 260 (inactive). The fold change is 0.993 (inactive) in [8] (setting [20]) and 1.37 in [8] (setting [21]). Also, the cell count in test [8] (setting [22]) was 11000; in test [8] (setting [23]), 11100. Moreover, the z-score in [9] was 1.5 (inactive). For the same compound, the log fold change Tl+ flux in [10] is -0.00633 (inactive); in [11], 0.0322 (inactive); in test [12], -0.0109 (inactive); in test [13], 0.00635 (inactive); in test [14], 0.0123 (inactive); in [15], -0.0109 (inactive).
In the case of `CNCCC=C1c2ccccc2CCc2ccccc21`, the fluorescence ratio was 1.02 (inactive) in [2] and 0.99 (inactive) in test [5]. The inhibition in test [3] is -5.91% (inactive); in test [4], -4.29% (inactive); in [6], -10.4% (inactive). For the same compound, in test [7], the mean signal is 233 (inactive). Moreover, the red/green cell ratio (normalised) in test [16] is 1.12 (inactive). In addition, the normalised cell number in test [16] (setting [24]) was found to be 1.12; in test [16] (setting [25]), 1.26. Further, the z-score in [17] (setting [26]) was -0.337 (inactive); in [17] (setting [27]), -0.307; in [9], -1.28 (inactive) and -1.35 (inactive). Also, the remaining NAD in test [18] was 10 nM (inactive). For the same compound, the luciferase signal in test [19] is 120 AU (inactive). For the same compound, the log fold change Tl+ flux in test [10] is 0.169 (active); in [11] it was 0.217 (active); in [12] it was 0.00764 (inactive); in [13], 0.0226 (inactive); in [14] it was 0.165 (active); in test [15], 0.126 (active).
For the compound `OC[C@H]1O[C@@H](Oc2cc(O)cc(/C=C/c3ccc(O)cc3)c2)[C@H](O)[C@@H](O)[C@@H]1O`, the parasite load remaining in test [1] is 100% (inactive). The viability in test [1] is 78.3%. Also, the fluorescence ratio in test [2] is 1 (inactive); in [5], 0.98 (inactive). For the same compound, the inhibition is 3.56% (inactive) in [3], 10.7% (inactive) in [4] and 15% (inactive) in test [6]. The mean signal in test [7] was 254 (inactive). Also, the log fold change Tl+ flux in [10] was 0.0295 (inactive); in test [11], -0.0576 (inactive); in [12], -0.0684 (inactive); in [13], -0.101 (inactive); in test [14], -0.0629 (inactive); in test [15], -0.0169 (inactive).
In the case of `C=CC1=C(C(=O)O)N2C(=O)[C@@H](NC(=O)/C(=N\O)c3csc(N)n3)[C@H]2SC1` (stereo in doubt), the parasite load remaining in [1] was 166% (inactive) and 48.1% (inactive). The viability in test [1] was 87.7% and 99.2%. Also, in [6], the inhibition was -2.05% (inactive). Moreover, in [7], the mean signal is 293 (inactive). The red/green cell ratio (normalised) in test [16] was 1.17 (inactive). The normalised cell number is 0.89 in test [16] (setting [24]) and 1.04 in test [16] (setting [25]). Also, the fold change in test [8] (setting [20]) was 0.92 (inactive); in test [8] (setting [21]), 4.11. Further, the cell count in test [8] (setting [22]) was 12500; in test [8] (setting [23]) it was 13600. In addition, the z-score in [17] (setting [26]) was -0.152 (inactive); in test [17] (setting [27]), -0.423. Also, in test [18], the remaining NAD was 10 nM (inactive). Further, the luciferase signal in [19] is 264 AU (inactive).
